An excerpt weighted towards active compounds, which were near 8% of everything screened.
HT1080 IDH1KD tx: kills HT-1080 cells with IDH1 knockdown; HT-1080 IDH1 knockdown viability, ATP luminescence, 48 h; Potency, µM (doses to about 46.1 µM), most hits filed as cytotoxic; 2% of 360,000 active
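Knockdown cells (IDH1KD HT-1080) received compounds 2 h after plating at 750 cells/well and were kept 48 h at 37 °C in 5% FBS RPMI. A CellTiter-Glo luminescence read gave % activity for curve fitting.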
MCF10A rereplic: DNA re-replication induction in MCF 10a cells. MCF 10A DNA re-replication, Hoechst nuclear intensity, 48 h. Potency, µM (highest dose often 46.1 µM), usual class: activators. 2.9% of 350,000 active; note: nearly all actives have a fitted effect of over 50% in size
KB-3-1 cytotox: KB-3-1 parental cell cytotoxicity | AID 1347075 | KB-3-1 viability, CellTiter-Glo ATP luminescence, 72 h | Potency, µM (series often up to 46.1 µM), most hits filed as cytotoxic | 1.4% of 400,000 active; note: nearly all actives have a fitted effect of over 60% in size
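Screening of KB-3-1 cells (DMEM, 10% FBS, phenol-red free) ran from lowest to highest compound concentration; after 72 h at 37 °C viability was read luminescently and curves fitted.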
SW480 rerep: induces DNA re-replication in SW480 colon adenocarcinoma cells; AID 624297; Potency, µM (doses to about 46.1 µM), usual class: activators; 1.8% of 340,000 active; SW480 DNA re-replication, Hoechst DNA content imaging, 48 h; note: nearly all actives have a fitted effect of over 55% in size
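DNA re-replication was detected as more nuclei of elevated Hoechst intensity after 48 hr exposure to compound (23 nL pinned per well of 250 cells).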
HT1080-NT tox: kills 2HG-producing HT-1080-NT fibrosarcoma cells; HT-1080-NT fibrosarcoma viability, CellTiter-Glo ATP luminescence, 48 h; Potency, µM (doses to about 46.1 µM), actives largely listed as cytotoxic; 1.6% of 360,000 active;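 note: NT is the 2HG producing partner of a matched IDH1 knockdown line; nearly all actives have a fitted effect of over 55% in size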
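Toxicity toward the 2HG-producing NT line was scored as %Activity, normalised to DMSO and no-cell wells, from CellTiter-Glo luminescence after 48 hours' treatment.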
KB-V1 cytotox: KB-V1 MDR subline cytotoxicity. 3.4% of 400,000 active. KB-V1 MDR cells viability, CellTiter-Glo, 72 h. Potency, µM (top dose mostly 46.1 µM), actives largely listed as cytotoxic. AID 1347076; note: nearly all actives have a fitted effect of over 60% in size
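qHTS viability screen in drug-selected KB-V1 MDR cells: 72 h compound treatment at 37 degrees C, ATP luminescence end point.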
A number is an active result; . = inactive; ? = inconclusive; / = no result given; ! = not active in a repeat; [ ] = dose if it differs, or a comment. Calls come from the whole dose curve; as a rule, active = well fitted curve in the direction sought with a large enough effect; inconclusive = small, poorly fitted or top-dose-only effect, or another doubt; inactive = no such curve, though single readings can be large; an effect the other way counts as inactive or inconclusive.

SMILES	HT1080 IDH1KD tx	MCF10A rereplic	KB-3-1 cytotox	SW480 rerep	HT1080-NT tox	KB-V1 cytotox
Cc1ccc(NC(=O)c2sc3nc(C)cc(C)c3c2N)cc1	.	.	.	.	.	.
CC1=NN(c2ccccc2)C(=O)/C1=C/C=C/c1ccccc1	9.2µM	9.2µM	?	7.31µM	3.26µM	?
COc1ccc(/C=C/C(=O)Nc2nc3n(n2)C(c2ccc(F)cc2)C=C(c2ccccc2)N3)cc1 (stereo not drawn)	/	/	.	/	/	.
COc1ccc(S(=O)(=O)N2CCN(Cc3c[nH]c4ccccc34)CC2)cc1	.	.	.	.	.	.
COc1ccc2c(C)nc(Nc3nc(C)c(C)c(=O)[nH]3)nc2c1	?	.	3.66µM	.	?	7.31µM
Cc1ccn2c(Nc3ccc4c(c3)OCO4)c(-c3ccccn3)nc2c1	?	.	?	.	?	.
COc1ccc(CN(CCC(c2ccccc2)c2ccc(OC(C)C)cc2)C(=O)CCl)cc1OC (stereo not drawn)	1.64µM	4.61µM	10.3µM	3.66µM	1.46µM	8.2µM
COc1ccc(CNC(=O)[C@@H](Cc2ccccc2)NC(=O)CC[C@H]2O[C@@H](n3ccc(=O)[nH]c3=O)[C@H](O)[C@@H]2O)cc1	.	/	.	/	.	?
COc1ccccc1NC(=O)COc1ccc(-c2nn(C)c(=O)c3ccccc23)cc1	.	.	?	.	.	18.4µM!
CCOc1ccc(N2C(=O)CC(NCCc3c[nH]c4ccccc34)C2=O)cc1 (stereo not drawn)	.	.	.	2.9µM	.	.
CNC(=S)N1N=C(c2ccc(OC)cc2)CC1c1ccccc1Cl (stereo not drawn)	.	.	.	.	.	.
COc1cccc(-n2cc(C(=O)OCc3ccc(F)c(F)c3)c3ccccc3c2=O)c1	/	/	.	/	/	.
COc1ccc(-c2ccc3c(c2)S(=O)(=O)c2cccc(C(=O)N4CCN(c5ccccn5)CC4)c2C3=O)cc1OC	.	/	.	/	.	?
C=CCNC(=O)Cc1c(OC)ccc2cc(Br)ccc12	.	.	?	.	.	21µM
NC(=S)NCc1cccnc1	.	.	.	.	.	.
Cc1c(NC(=O)c2ccc3ncccc3c2)c(=O)n(-c2ccccc2)n1C	.	.	.	.	.	.
CCOc1ccc2[nH]c(=O)c(CN(Cc3ccco3)C(CC)c3nnnn3Cc3ccccc3)cc2c1 (stereo not drawn)	?	.	?	.	.	?
O=S(=O)(c1ccccc1)N1CCN(Cc2cc3c(cc2Br)OCCO3)CC1	.	.	.	.	.	?
COc1ccc(S(=O)(=O)N2CCC(NC(=O)Nc3ccc(C)cc3)CC2)cc1	.	.	.	.	.	18µM
CCCN(CCC)C(=O)CC(c1ccccc1)c1ccc(C)cc1O (stereo not drawn)	?	.	.	.	.	7.3µM
CCCn1c(NC(=O)c2ccc(C)cc2)nc2ccccc21	.	?	?	?	.	?
COc1ccc(C(NC(=O)C2CCN(Cc3ccc(Oc4ccccc4)cc3)CC2)c2ccccn2)cc1 (stereo not drawn)	23.1µM	/	.	/	14.6µM	.
Cc1ccc(C(=O)OCC(=O)NC2CC2)s1	.	.	.	.	.	.
COC(=O)c1cn(C(=O)c2ccc(Br)o2)c2ccccc12	.	.	.	.	.	?
Nc1ccc(CSc2ccc(Cl)cc2)c(Cl)c1	.	20.6µM	.	?	.	.
SMILES	HT1080 IDH1KD tx	MCF10A rereplic	KB-3-1 cytotox	SW480 rerep	HT1080-NT tox	KB-V1 cytotox
Cc1ccc(C2=NN(S(C)(=O)=O)C(c3ccc4c(c3)OCO4)C2)cc1 (stereo not drawn)	.	.	.	.	.	?
CC(C)S(=O)(=O)c1csc(NC(=O)Nc2cccc([N+](=O)[O-])c2)c1Cl	.	.	23µM	.	.	?
CC(CNC(=S)Nc1cc(F)cc(F)c1)CSc1ccc(Cl)cc1 (stereo not drawn)	?	.	.	.	18µM	?
CCN(Cc1ccccc1)S(=O)(=O)c1ccc(C(=O)N(CCCN(C)C)c2nc3cc(C)cc(C)c3s2)cc1	23µM	23µM	?	.	16µM	?
CCCc1cc2c(OC(=O)CC)c(-c3ccc(C(=O)OCC)o3)c(=O)oc2cc1OC	.	21µM	.	?	.	.
COc1ccc(NC(C)=O)cc1NC(=O)c1cccc(S(=O)(=O)N2CCN(Cc3ccccc3)CC2)c1	.	.	.	.	.	16.4µM
CN(NC(=O)Nc1ccccc1)c1cnn(C)c(=O)c1Cl	.	2.3µM	.	.	.	?
Cc1cccc(Nc2c3c(nc4ccccc24)CCC3)c1	21µM	.	?	.	15µM	?
O=C(CCC(=O)c1ccc(Br)cc1)Nc1cccnc1	.	.	.	.	.	.
O=C1N/C(=C\c2ccccc2)c2ccccc21	?	18.4µM	.	?	?	?
CC(=O)NC(CC(=O)NNC(=O)c1cccs1)c1ccccc1 (stereo not drawn)	.	.	.	.	.	.

Screening results: PubChem, National Center for Advancing Translational Sciences (NCATS)
